# Compound activity: PubChem BioAssay, National Center for Advancing Translational Sciences (NCATS)
# IMPase Li inh: membrane-permeable IMPase blocker, potentiated with lithium; 0.35% of 210,000 active; CHO-M1 cells, IP1 TR-FRET (IP-One), carbachol + lithium; Potency, µM (highest dose often 59.4 µM), without a hit: at the highest dose activity, negative = IMPase inhibition, actives largely listed as inhibitors;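 also: IP1 builds up when IMPase is blocked and the TR-FRET signal falls; potency is read from the fitted curve at half-maximal effect; plate controls were basal vehicle for no effect and high inhibitor control for full effect; nearly all actives have a fitted effect of over 50% in size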
#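 Concentration–response in CHO-M1 cells, lithium-potentiated; 30 min at 37C. IP1 detected by competitive TR-FRET after 10 min lysis at RT. Hill-fitted AC50.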
# HPGD inh: blocks human HPGD enzyme activity; P15428; purified HPGD, NADH fluorescence kinetic, PGE2 substrate; Potency, µM, for inactives: at the top dose activity change, negative = inhibition, actives largely listed as inhibitors; 4.3% of 150,000 active; AID 894; active = well fitted inhibition curve with a large enough effect, not every such curve was filed as active; inconclusive = small, poorly fitted or top-dose-only effect, or another doubt; inactive = no such curve, though single readings can be large or run the other way; also: potency is read from the fitted curve at half-maximal effect
# Target sequence (P15428 whole entry, looked up): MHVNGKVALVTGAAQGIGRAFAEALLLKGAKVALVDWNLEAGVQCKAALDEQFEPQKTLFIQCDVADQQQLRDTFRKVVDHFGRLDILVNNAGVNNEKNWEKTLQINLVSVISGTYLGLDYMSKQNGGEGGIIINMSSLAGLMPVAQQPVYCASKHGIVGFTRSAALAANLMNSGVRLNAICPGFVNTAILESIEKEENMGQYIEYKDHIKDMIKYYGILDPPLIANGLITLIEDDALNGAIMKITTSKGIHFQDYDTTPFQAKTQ
#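 20 nM HPGD preincubated 15 min at room temperature with compound in 50 mM Tris-HCl pH 8, 0.01% Tween 20. Started with 1 mM NAD+ and 30 uM prostaglandin E2; NADH fluorescence (360/450 nm) read 5 times over 30-s intervals, last minus first.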
# 15-hLO-2 inh: inhibitors of human 15-lipoxygenase 2 (ALOX15B) | purified 15hLO-2, xylenol orange hydroperoxide absorbance | Potency, µM (top dose mostly 57.1 µM), inactives show top-dose activity change, negative = inhibition, most hits filed as inhibitors | 0.56% of 110,000 active; also: potency is read from the fitted curve at half-maximal effect; nearly all actives have a fitted effect of over 60% in size
#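 Purified human 15hLO-2 (50 nM) preincubated 15 min with compound, then 45 uM arachidonic acid for 90 min at RT in 25 mM Hepes pH 7.5, 0.01% Triton X-100. Hydroperoxide detected by Fe-xylenol orange; 573/405 nm absorbance ratio.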
# PNC inhibitor: perinucleolar compartment assembly inhibition; activity change (PNC), negative = inhibition, % at 10 µM; 3.1% of 140,000 active; AID 2417; PC3M PTB-GFP, PNC prevalence imaging, 16 h; hits give low values;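 active = readout at or below -70, meaning at least 70% loss of cells showing the perinucleolar compartment, a nuclear body marking cancer cells; inconclusive = readout between -30 and a set limit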;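 also: plate controls were DMSO wells for no effect and camptothecin positive control wells for full effect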
#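 Compounds are pinned in duplicate onto adhered PC3M cells stably expressing GFP-tagged PTB and incubated 16 h at 37 C. Cells are then fixed, nuclei stained with Hoechst, and PNC-positive cells counted.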
# ALOX12 inhib: blocks human 12-lipoxygenase activity. 0.12% of 150,000 active. Potency, µM (titrated, usually from 57.1 µM), for the others: at the top dose activity change, negative = inhibition, usual class: inhibitors. purified 12-hLO, xylenol orange hydroperoxide absorbance; also: potency is read from the fitted curve at half-maximal effect; nearly all actives have a fitted effect of over 55% in size
#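 Xylenol orange chromogenic assay: hydroperoxide from 12hLO oxidises Fe(II), giving red-shifted Fe(III)-XO absorbance. Conditions: 150 nM enzyme, 40 uM arachidonic acid, 25 mM Hepes pH 7.0, 0.01% Triton X-100, 30 min, room temperature.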
# IMPase cell inh: cell-permeable inhibitors of inositol monophosphatase (IMPase); CHO-M1 cells, IP1 accumulation, HTRF TR-FRET ratio; inhibition (IP1 accumulation), % at 46.1 µM; 120,000 tested, under 10 active; AID 901; active = well fitted curve in the direction sought with a large enough effect in the signal ratio, not every such curve was filed as active; inconclusive = small, poorly fitted or top-dose-only effect, or a change in a side signal; inactive = no such curve, though single readings can be large or run the other way; the % refers to the signal ratio;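 also: cells stimulated with carbachol in lithium chloride buffer; plate controls were DMSO basal wells for no effect and reference inhibitor wells for full effect; higher means more IMPase inhibition seen as more IP1 and lower FRET ratio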
# Target sequence (P97697 whole entry, looked up): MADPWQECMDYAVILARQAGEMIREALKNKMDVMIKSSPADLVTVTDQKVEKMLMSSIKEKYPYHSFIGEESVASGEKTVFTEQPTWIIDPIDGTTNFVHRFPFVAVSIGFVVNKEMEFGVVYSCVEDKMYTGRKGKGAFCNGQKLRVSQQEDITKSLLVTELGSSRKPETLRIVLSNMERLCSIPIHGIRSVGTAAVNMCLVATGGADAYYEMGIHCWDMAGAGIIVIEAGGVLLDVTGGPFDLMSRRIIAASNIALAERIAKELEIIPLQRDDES
#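 Cellular IMPase inhibition is scored as a rise in cytosolic IP1, detected by competitive TR-FRET between d2-labelled IP1 and a europium anti-IP1 antibody. M1-expressing CHO cells were stimulated with carbachol for 30 min at 37C, with lithium (50 mM LiCl) present in the buffer.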
# An asterisk follows results filed as active; ? = inconclusive; nt = no result given; [ ] = another dose, or the depositor's remark. Hits are enriched below; roughly 5.3% of the tested compounds scored in any of these assays. Unless noted, calls follow the shape of the dose curve; as a rule, active = well fitted curve in the direction sought with a large enough effect; inconclusive = small, poorly fitted or top-dose-only effect, or another doubt; inactive = no such curve, though single readings can be large; an effect the other way counts as inactive or inconclusive. Unless noted, % is scaled to controls: 0 for no effect and ±100 for the full control effect.
SMILES,IMPase Li inh,HPGD inh,15-hLO-2 inh,PNC inhibitor,ALOX12 inhib,IMPase cell inh
CC(C)CN(C(=O)CN1CCN(c2ccc([N+](=O)[O-])cc2)CC1)c1c(N)n(CC(C)C)c(=O)[nH]c1=O,9%,nt,nt,nt,nt,nt
CCn1c2ccccc2c2cc(NC(=O)c3cc(C)on3)ccc21,-3%,nt,nt,nt,nt,nt
O=[N+]([O-])/C(C(Cl)=C(Cl)Cl)=C(\Nc1ccc(F)cc1)n1cncn1,3%[38.3 µM],28µM*,-29%,0,-8%,15
C/C(N)=C(/C#N)C(=O)CSc1nnc(Nc2cccc(C)c2C)s1,-2%[38.3 µM],28µM*,?,-3,-12%,?
Cn1c(SCc2ccccc2)nnc1C1CCCNC1 (stereo not drawn),26%[38.3 µM],-2%,2%,-107*,-2%,-9
CC1(C)CO[C@H](CC(=O)O)CN1,11%,-1%,26%,nt,-1%,-4
CCCc1cc(=O)[nH]c(SCc2ccc(Cl)cc2)n1,32%[38.3 µM],16µM*,-4%,32,6%,-6
Cc1cccc2c(=O)c(C(=O)NCCCN3CCOCC3)c[nH]c12,2%,-8%,nt,-100*,-4%,-2
Cc1cc([N+](=O)[O-])cc(C)c1OCC(=O)N/N=C/c1ccc(OC(=O)c2ccccc2)cc1,17%,-13%,nt,-100*,-1%,nt
O=c1[nH]c(SCc2ccccc2F)nc2ccccc12,8%,nt,nt,nt,nt,nt
CCn1c(-c2cc(C3CC3)nc3ccccc23)n[nH]c1=S,8%,13µM*,nt,-6,-1%,nt
N#Cc1c(-c2ccccc2)nc(SCc2nc(N)nc(N3CCCCC3)n2)[nH]c1=O,4.5µM*,?,-5%,-4,2%,-15
Cc1onc(-c2ccccc2)c1C(=O)NC(=S)NNC(=O)c1ccccc1O,1%,-7%,nt,-95*,-15%,nt
COc1ccc(Nc2nnc(SCc3cc([N+](=O)[O-])cc4c3OCOC4)s2)cc1,43%[38.3 µM],25µM*,-9%,?,-9%,9
C=CCNC(=O)c1ccc(N(C)S(=O)(=O)c2ccc(OC)cc2)cc1,1%[38.3 µM],2.8µM*,8%,13,0%,8
COc1ccc(OC)c(-n2c(SC)nnc2-c2c[nH]c3ccccc23)c1,13%[38.3 µM],18µM*,0%,14,-3%,12
Cc1cc2ccccc2n1CCNC(=O)C(C)C,9%[38.3 µM],-3%,-7%,6,-5%,1
CC(=O)c1c(N2CCCCC2)nc(=O)n(-c2ccccc2)c1C,15%[38.3 µM],-6%,-4%,?,3%,-5
O=c1c2ccccc2nnn1Cc1ccccc1Cl,10%,nt,nt,nt,nt,nt
CCN1C(=O)CC(N2CCN(c3ccc(Cl)cc3)CC2)C1=O (stereo not drawn),-3%[38.3 µM],-7%,3%,24,0%,-1
CCOC(=O)C1CCN(C(=O)Nc2ccc3c(c2)nc(C)n3C)CC1,34%[38.3 µM],-12%,1%,37,1%,-2
O=C(COc1ccc2ccccc2c1)NCCNC(=O)COc1ccc2ccccc2c1,13µM*,-12%,7%,15,-1%,?
CN(C)c1ccc(-c2cc(NCc3cccnc3)ncn2)cc1,-13%,?,-1%,nt,-4%,nt
Cc1cccc(N2CCN(C(=O)Cn3sc4nc(C)cc(C)c4c3=O)CC2C)c1 (stereo not drawn),20%[38.3 µM],3.2µM*,1µM*,17,?,2
CCOC(=O)c1sc2nc(C)nc(SCC(=O)N(C)C3CCS(=O)(=O)C3)c2c1C (stereo not drawn),10µM*,nt,nt,nt,nt,nt
SMILES,IMPase Li inh,HPGD inh,15-hLO-2 inh,PNC inhibitor,ALOX12 inhib,IMPase cell inh
CC(=O)c1cc(CN2C(=O)c3ccccc3C2=O)cs1,0%[38.3 µM],14µM*,-1%,-23,1%,-2
CC(=O)C(Cc1ccccc1)NC(=O)CN1CCN(Cc2ccccc2)CC1 (stereo not drawn),4%,nt,nt,nt,nt,nt
O=C(CSc1nc2ccccc2s1)N1c2ccccc2Sc2ccc(Cl)cc21,3%[38.3 µM],-5%,-3%,?,3%,-15
CCOC(=O)C1CCN(S(=O)(=O)c2ccc(OC)c(Cl)c2)CC1,-1%,nt,nt,nt,nt,nt
COc1ccc(/C=C/C(=O)c2ccc(O)cc2O)cc1,33%,32µM*,8%,nt,-13%,nt
COc1ccc(Cl)cc1NC(=S)NCCC(c1ccccc1)c1ccccc1,15%,-17%,nt,59,?,-9
O=C(Nc1ccccc1)O/N=C/c1ccccc1Cl,39%[38.3 µM],40µM*,14%,30,2%,-8
Cc1noc(C)c1COC(=O)c1ccc2c(c1)OCO2,-11%[38.3 µM],-24%,1%,19,-16%,15
CC(C)CN(C(=O)c1cc2ccccc2o1)c1c(N)n(CC(C)C)c(=O)[nH]c1=O,nt,nt,nt,-20,-2%,1
COc1cc(SC)ccc1C(=O)NCCOc1ccc(C)c(C)c1,7%,-5%,nt,?,1%,9
COC(=O)c1ccccc1NC(=O)C1CCCN(S(=O)(=O)c2ccc(F)cc2)C1 (stereo not drawn),13%,-20%,0%,-89*,8%,-6
Cc1ccc(S(=O)(=O)N(CC(=O)O)c2cccc(Cl)c2)cc1,nt,-9%,nt,nt,-2%,nt
Cc1ncsc1CCOC(=O)c1ccc(Cl)cc1,22%,nt,nt,nt,nt,nt
Cc1cccc(NC(=O)CSc2nnnn2-c2ccc3c(c2)OCCO3)n1,12%,nt,nt,nt,nt,nt
CN(C)CCCNC(=O)c1cc2c3ccccc3n(C)c2s1,0%[38.3 µM],-25%,10%,19,4%,0
Cc1nnc(SCc2ccccc2F)n1NCc1cccs1,16%[38.3 µM],32µM*,-4%,?,0%,16
CC1(C)Cc2c(C#N)c(NCCCO)nc(-c3ccccc3)c2CO1,-7%[38.3 µM],?,5%,24,-3%,7
COc1cccc(C2C(C(=O)Nc3ccccc3OC)=C(C)Nc3nc(-c4ccco4)nn32)c1 (stereo not drawn),nt,nt,nt,nt,nt,18
CCN(CC)C(=O)c1ccc(N)cc1,7%,nt,nt,nt,nt,nt
O=C(Nc1cccc(NC(=O)c2cccs2)c1)c1ccc2c(c1)OCO2,1%,nt,nt,nt,nt,nt
Cc1nc(SCC(=O)O)c2oc3ccccc3c2n1,-7%[38.3 µM],18µM*,-2%,-15,2%,3
CC(C)=CC(=O)NCCc1ccccc1,-8%[38.3 µM],20µM*,0%,-5,-3%,12
O=c1cc(O)n(-c2ccccc2)c(=S)[nH]1,1%,-12%,nt,-100*,-12%,-3
